Screening data (PubChem BioAssay)
CHOP inh = inhibitors of CHOP promoter induction, primary screen, cell-based, unfolded protein response, luciferase reporter; inhibition, % at 10 µM; CHO-K1 CHOP-promoter luciferase, tunicamycin-induced, 15-18 h; actives 3.8% (n = 220,000); AID 2732, 2010;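 active means compounds that reduced the stress-induced luciferase reporter signal by more than about 70% of percent inhibition, limit read from the data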
KKLEB tox = cytotoxicity in KKLEB CF airway cells, primary screen, cytotoxicity control for CF NF-kB inhibitor project, cell-based, uHTS, fluorescence assay plates | activity change (cytotoxicity), % at 5 µM | actives 0.36% (n = 360,000) | KKLEB CF airway cells viability, ATPlite luminescence, overnight; stronger effect = lower value; cells stimulated with P. aeruginosa culture filtrate;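 active means corrected activity change at or below -50% at 5 µM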
CF NFkB block = inhibitors of PAF-induced NF-kB signaling, primary screen, cell-based, GFP fluorescence, uHTS | actives 0.86% (n = 360,000) | inhibition, % at 5 µM | KKLEB NF-kB-GFP reporter, GFP fluorescence overnight;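 active means at least 50% inhibition at 5 µM, scaled per plate between neutral and stimulator controls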;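 further: PAF is a Pseudomonas aeruginosa culture filtrate used as stimulus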
HIF-2a block = HIF-2a reporter inhibitors, primary screen, luminescence, 786-0 RCC cells | 786-0 RCC cells HIF-2a reporter, luciferase luminescence, overnight | inhibition, % at 18.8 µM | actives 0.72% (n = 360,000) | AID 624352, 2012;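 active means inhibition of the luminescence signal of 40% or more relative to plate controls, in a single-dose primary screen at 18.75 µM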
MITF TRPM1 inh = inhibitors of MITF-dependent TRPM1 promoter reporter, primary screen, cell-based, SK-MEL-5, single point, luciferase; SK-MEL-5 TRPM1 promoter luciferase, 24 h; inhibition, % at 12.5 µM; actives 0.83% (n = 330,000); AID 488899, 2010;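 active means mean inhibition across replicates of 60% or more, whatever share of single replicates reaches that level; inconclusive means some that reach 60%, reason not given; inactive means mean inhibition across replicates below 60%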
Peg3 promoter = Peg3 promoter-driven luciferase inhibitors, primary screen, cell-based, HeLa, luciferase luminescence. HeLa PEG-Prom luciferase reporter, overnight. inhibition, % at 20 µM. actives 1.7% (n = 360,000). AID 588405, 2011;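 active means inhibition of at least 50% at 20 µM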
Large screens that a line does not name were inactive. In the library only some 4.3% were active in any assay of this set; here they are far more common.

Cc1ccc(N=Nc2ccc(O)c3ncccc23)cc1	MITF TRPM1 inh 87
CCn1c(=O)c(C(=O)NNS(=O)(=O)c2ccc(Cl)cc2)c(O)c2ccccc21	CHOP inh 84
CCOc1ccc2nc(NC(=O)C(NS(=O)(=O)c3cccc4nsnc34)C(C)C)sc2c1 (configuration not stated)	none (no result: MITF TRPM1 inh)
CCOC(=O)c1ccc(NC(=O)c2cc3c(C)nn(-c4ccccc4Cl)c3s2)s1	KKLEB tox -70, CF NFkB block 70
CCc1nc2ccc(C(=O)Nc3cc(-c4ccccc4)ccc3OC)cn2c1N(C)Cc1nccs1	Peg3 promoter 67 (no result: CHOP inh, MITF TRPM1 inh)
COc1cccc(-n2c(SCC(=O)N3CCCCC3)nc3c([nH]c4ccccc43)c2=O)c1	CHOP inh 71
CN(C)c1ccc(NC(=S)NC23CC4CC(CC(C4)C2)C3)cc1	none (no result: CHOP inh)
CCOC(=O)/C(C#N)=C/Nc1ccccc1OC(F)(F)F	none
COc1ccc(C(C)=NNC(=O)c2cccc(S(=O)(=O)N3CCCC3)c2)cc1	none (no result: CHOP inh)
CCCCOc1ccc(C(=O)N/N=C/c2ccc(OCCN3CCCCC3)c(OC)c2)cc1	Peg3 promoter 65.2
O=C(NCc1cc(Cl)cc(Cl)c1)c1ccc2nc([C@@H]3O[C@H](CO)[C@@H](O)[C@H]3O)[nH]c2c1	none (no result: CHOP inh, MITF TRPM1 inh)
N#C/C(=C\c1ccccc1O)C(=O)Nc1ccccn1	none (no result: CHOP inh)
O=C(Nc1cc(S(=O)(=O)N2CCOCC2)ccc1N1CCOCC1)c1ccc([N+](=O)[O-])s1	MITF TRPM1 inh 83 (no result: CHOP inh)
CCCOc1cc(C)nc(-c2ccccc2O)n1	CHOP inh 93
CN(C(=O)CN1C(=O)NC(c2ccccc2)(c2ccccc2)C1=O)C1CCS(=O)(=O)C1 (configuration not stated)	none (no result: CHOP inh)
CCN(CC)CCOc1ccc(/C(=C(\Cl)c2ccccc2)c2ccccc2)cc1	Peg3 promoter 81.1 (no result: CHOP inh)
CN(C)S(=O)(=O)c1ccc(N2CCCC2)c(C(=O)N2CCN(S(=O)(=O)c3ccc(F)c(F)c3)CC2)c1	none (no result: CHOP inh)
CCN1CCN(C(=O)c2cc(COc3ccc(F)c(F)c3)on2)[C@@H](C)C1=O	none (no result: CHOP inh, MITF TRPM1 inh)
COC(=O)c1ccc2nc(-c3ccc(Cl)cc3)c(Cc3cccc(Cl)c3)n2c1	none (no result: CHOP inh, KKLEB tox, CF NFkB block, MITF TRPM1 inh, Peg3 promoter)
CCOC(=O)C1=C(C(=O)OCC)N(CC)CCC1=O	none (no result: CHOP inh)
CC(=O)c1nn(-c2cccc(Br)c2)cc1C(=O)c1ccc(Br)cc1	CHOP inh 78
Cc1ccc(NS(=O)(=O)c2cc(C(=O)NCc3ccncc3)ccc2C)cc1	none (no result: CHOP inh)
O=C(Nc1cnn(C23CC4CC(CC(C4)C2)C3)c1)c1cnn2c(C(F)(F)F)cc(-c3ccco3)nc12	MITF TRPM1 inh 75, Peg3 promoter 71
c1cncc(CN2CCN(c3cc(-c4cnc5ccccc5c4)nc4ccnn34)CC2)c1	none (no result: CHOP inh, MITF TRPM1 inh)
Cc1cc(C(=O)C(C)OC(=O)c2ccc(NC(=O)CC#N)cc2)c(C)n1-c1ccccc1 (configuration not stated)	none (no result: CHOP inh)
CC(C)(C)OC(=O)C[C@@H]1C/C=C\C[C@H](CC(=O)NCCO)C(=O)N[C@@H](Cc2ccccc2)COC1=O	none (no result: CHOP inh)
CC(C)(C)n1nnnc1C(c1cccs1)N1CCCC2(CCCCC2)C1 (configuration not stated)	none
COc1cccc(/C=N/Nc2nc3ccccc3n3cnnc23)c1O	Peg3 promoter 71
CCOC(=O)C1=C(c2ccccc2)NC(SCC(=O)Nc2cccc(C)c2)=C(C#N)C1c1ccco1 (configuration not stated)	CHOP inh 99, Peg3 promoter 70
Cc1c(N=C2N=C(NC(=O)c3ccc(F)cc3)c3ccccc32)c(=O)n(-c2ccccc2)n1C	Peg3 promoter 63
Cc1ccc2[nH]c(=O)c(CN(Cc3ccc4c(c3)OCO4)Cc3nnnn3C3CCCC3)cc2c1	CHOP inh 72
O=C1Cc2cc(NS(=O)(=O)c3ccc([N+](=O)[O-])cc3)cc3c2N1CCC3	none (no result: CHOP inh)
COc1ccc(CCNC(=O)CN2CCN(c3cccc(C(F)(F)F)c3)CC2)cc1	CHOP inh 86.0
Cn1c(=O)c2sccc2n(Cc2cccc(Br)c2)c1=O	none (no result: CHOP inh)
COc1ccc(-n2cccc2/C=C2\C(=N)N3N=C(C(C)C)SC3=NC2=O)cc1	none
Cc1cc(C)nc(NS(=O)(=O)c2ccc(NC(=O)c3ccccc3[N+](=O)[O-])cc2)n1	none (no result: CHOP inh)
Cc1cc(C)c(C#N)c(SCC(=O)Nc2ccccc2C)n1	none
CCCCNC(=O)Oc1cc(CCl)on1	none (no result: KKLEB tox, CF NFkB block, HIF-2a block, MITF TRPM1 inh, Peg3 promoter)
CC/C(=N\NC(=O)c1ccc2c(c1)OCO2)C12CC3CC(CC(C3)C1)C2	CHOP inh 77
O=C(NCc1ccco1)/C(=C/c1ccc(C(F)(F)F)cc1)c1nc2ccccc2[nH]1	CHOP inh 89
COc1cc2cc(CN(CCc3cccc(C)c3)C(=S)NCCCN3CCOCC3)c(=O)[nH]c2cc1OC	none
CCn1nc(C)c(CN2CCC(C(=O)Nc3cccc(-c4cccc(Cl)c4)c3)CC2)c1C	Peg3 promoter 68 (no result: CHOP inh)
COc1ccc(/C=N/Nc2nccnc2Cl)cc1	CHOP inh 72
O=C(OCC(=O)N1CCc2ccccc2C1)c1ccc(Cl)c([N+](=O)[O-])c1	Peg3 promoter 98.8 (no result: CHOP inh)
CSCCC(C(=O)Nc1c(C)cccc1C)N1CCC(Cc2ccccc2)CC1 (configuration not stated)	none (no result: CHOP inh, MITF TRPM1 inh)
CCc1nc2ccc(C(=O)NCc3ccc(OC)cc3)cn2c1N(CC)CCOC	none (no result: CHOP inh, MITF TRPM1 inh)
CN(C)CCNCCCNc1c2ccccc2nc2cccc([N+](=O)[O-])c12	MITF TRPM1 inh 103, Peg3 promoter 98 (no result: CHOP inh)
O=C(Nc1nc2ccc(F)cc2s1)c1ccc([N+](=O)[O-])o1	KKLEB tox -62, CF NFkB block 81, Peg3 promoter 67 (no result: CHOP inh, MITF TRPM1 inh)
COc1ccc(-n2nc(C(=O)NCC(=O)NCCCN3CCOCC3)c3ccccc3c2=O)cc1OC	KKLEB tox -76.3 (no result: CHOP inh)
COc1ccc(OC)c(C(=O)CSc2nnc(-c3ccc(OC)c(OC)c3)o2)c1	CHOP inh 80 (no result: KKLEB tox, CF NFkB block, HIF-2a block, MITF TRPM1 inh, Peg3 promoter)
Cn1c(SCC(=O)Nc2cccc(F)c2)nc2c([nH]c3ccccc32)c1=O	none
O=C(N/N=C/c1ccc([N+](=O)[O-])o1)c1ccccc1-n1cccc1	MITF TRPM1 inh 78 (no result: CHOP inh)
O=C(NCCc1ccco1)C(=O)NCC1OCCCN1S(=O)(=O)c1cc(F)ccc1F (configuration not stated)	none (no result: CHOP inh)
CCOC(=O)c1ccc(NC(=O)[C@@H]2CCC(=O)N2C2OC(=O)c3c2ccc(OC)c3OC)cc1 (some centres not stated)	none (no result: CHOP inh, MITF TRPM1 inh)
O=C(N/N=C/c1ccc([N+](=O)[O-])o1)c1cn(-c2ccccc2)nc1-c1ccccc1	CHOP inh 95
CC(C)Cc1nc2sc3c(NCc4ccco4)ncnc3c2c2c1COC(C)(C)C2	none
COc1ccc(Br)c(Cn2c(C)c(C(=O)NCc3cccc([N+](=O)[O-])c3)sc2=O)c1	none (no result: CHOP inh, MITF TRPM1 inh)
CCc1nc2ccc(C(=O)Nc3cc(-c4ccccc4)ccc3OC)cn2c1N(C)Cc1ccc(OC)cc1	none (no result: CHOP inh, MITF TRPM1 inh)
CCOC(=O)c1ccc(S(=O)(=O)N2CCN(C/C=C/c3ccccc3)CC2)cc1	none (no result: CHOP inh)
